About 83,000 compounds went through this panel and 20% of them were active in at least one assay; those are over-represented in the sample as a whole.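 Results are percent growth after 48 hours of single-concentration exposure. 100 means growth as in untreated cells, lower positive values show inhibition; negative values down to -100 show cell death.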 Values without a mark were called inactive. Active and inactive are the calls of the source. The calls were made as follows: active = growth percent below 10; inactive = the rest.
Experiments:
Assay in all cases: NCI-60 one-dose screen, 48 h (100 = growth as untreated, 0 = no growth, -100 = all killed)
Conditions in all cases: 10 µM unless noted
T-47D breast = system: T-47D breast
BT-549 breast = system: BT-549 breast
MDA-MB-435 melanoma = system: MDA-MB-435 melanoma
SW-620 colon = system: SW-620 colon
MCF7 breast = system: MCF7 breast
HCT-116 colon = system: HCT-116 colon
HCC-2998 colon = system: HCC-2998 colon
KM12 colon = system: KM12 colon

SMILES	growth (T-47D breast)	growth (BT-549 breast)	growth (MDA-MB-435 melanoma)	growth (SW-620 colon)	growth (MCF7 breast)	growth (HCT-116 colon)	growth (HCC-2998 colon)	growth (KM12 colon)
COc1ccc(OC)c(/C=C/[C@H]2O[C@@H](C)[C@H](O)[C@@H]2O)c1	96%	104%	100%	113%	101%	101%	108%	112%
BrC(Br)(Br)c1cnc2ccccc2n1	-49.3% (active)	74.4%	36.5%	-65% (active)	25.8%	-40.3% (active)	43.8%	42.7%
[O-][n+]1ccccc1CCN(O)CCc1cccc[n+]1[O-]	100%	101%	105%	102%	102%	94.7%	109%	104%
N#CC1=C(N)Oc2c(ccc3ccccc23)C1c1ccc([N+](=O)[O-])cc1 (stereo unspecified)	74.6%	83.1%	6.07% (active)	55.5%	51.8%	68.8%	85.9%	50.4%
NC(=S)N/N=C(\c1ccc(Cl)cc1)C1CC1	30.6%	114%	93.8%	72%	18.5%	3.65% (active)	102%	100%
Nc1c(C(=O)Nc2cccc3ccncc23)sc2nc3c(cc12)C(=O)CCC3	48.5%	50.6%	-35% (active)	31.1%	21.5%	43.4%	77.2%	30.8%
CN1CCN(C(=O)OCc2nc3c(N4CCOCC4)nc(-c4ccccc4)nc3n2C)CC1	-40.7% (active)	-71.1% (active)	-84.1% (active)	-46.4% (active)	-64.3% (active)	-71.6% (active)	-75.4% (active)	-61.6% (active)
C#Cc1cccc(NC(=O)Nc2ccc(NC(=O)CCl)cc2)c1	-40.2% [8.25 µM] (active)	-64.2% [8.25 µM] (active)	21.7% [8.25 µM]	-61.7% [8.25 µM] (active)	14.1% [8.25 µM]	-0.386% [8.25 µM] (active)	82.6% [8.25 µM]	-27.2% [8.25 µM] (active)
O=C1Nc2c(ccc(Cl)c2Cl)/C1=C/c1ccc([N+](=O)[O-])cc1	85.3%	87.4%	93%	100%	90.4%	76.9%	108%	110%
FC(F)(F)c1cccc(Nc2ccccc2)c1	101%	98.2%	101%	101%	93.5%	95.2%	98.9%	102%
NC(=O)c1cccc(-c2ccccc2N2CCCCC2)c1	83%	101%	100%	108%	92.5%	89.4%	102%	99.1%
CCCCCCCCCCCCCCCC(=O)OC[C@@]1(O)C[C@@]23CC[C@@H]4C(C)(C)[C@H](O)CC[C@@]4(C)[C@@H]2CC[C@H]1C3	98.1%	91.5%	108%	110%	97%	-67% (active)	107%	108%
COc1ccccc1Nc1cc(O)c2c(=O)cc(-c3ccccc3)oc2c1	31.4%	40.9%	-24.3% (active)	20.8%	17.3%	14.1%	71.9%	36.2%
CS(=O)(=O)c1ccc(-c2cc3c(oc2=O)-c2ccccc2OC3O)cc1 (stereo unspecified)	90.4%	107%	111%	97.8%	84.8%	95.9%	97.5%	95.1%
c1ccc(C2CC(c3cccc(Nc4ccncc4)c3)=NN2c2ccccc2)cc1 (stereo unspecified)	92.1%	92.7%	15.3%	-44.4% (active)	14.4%	-67.1% (active)	3.07% (active)	44.7%
NC(=O)c1ncn(C2OC(CO)C(O)C2O)n1 (stereo unspecified)	84.6%	96.8%	107%	70.9%	80.8%	57.5%	92.8%	98.3%

SMILES	growth (T-47D breast)	growth (BT-549 breast)	growth (MDA-MB-435 melanoma)	growth (SW-620 colon)	growth (MCF7 breast)	growth (HCT-116 colon)	growth (HCC-2998 colon)	growth (KM12 colon)
CCOC(=O)c1c(SC)nn(-c2cc(=O)[nH]c3ccc(Br)cc23)c1N	92.9%	116%	107%	94.2%	93.4%	89.5%	102%	99%
COc1ccc(C(=O)/C=C/c2cn(Cc3ccc(Cl)cc3)c3ccccc23)cc1	48.2%	86.9%	-20.5% (active)	28%	52.6%	-77.5% (active)	59.7%	32.2%
COc1ccc(C2=C(c3ccccc3)c3ccc(OC(C)=O)cc3OC2(C)C)cc1	83.9%	140%	80.5%	82.1%	93.9%	88.9%	86.5%	52.7%
Nc1c(C(=O)Nc2ccc(Cl)cc2)cc(-c2nc3ccccc3s2)c(=O)n1NS(=O)(=O)c1ccc(Cl)cc1	92.9%	122%	99.8%	96.9%	84.2%	98.6%	107%	99%
CCCCN(CCCC)CCc1c(C)cc(C)c(CCN(CCCC)CCCC)c1O	5.78% (active)	43.3%	17.1%	24.1%	12.8%	6.6% (active)	19.6%	41.4%
COc1ccc(-c2nc(N=Nc3c(O)[nH]c4ccccc34)nc(N3CCOCC3)c2C#N)cc1	65.4%	62.8%	79.1%	66.8%	60.6%	29.7%	95%	73.4%
CC(=O)O[C@]1(C(C)=O)CC[C@H]2[C@@H]3C=C(Cl)C4=CC(=O)CC[C@]4(C)[C@H]3CC[C@@]21C	97.1%	94.5%	113%	115%	112%	96.7%	103%	109%
CCn1cc(C2NC(=O)c3ccccc3N2)c2cccc(C)c21 (stereo unspecified)	36.9%	48.7%	-31.9% (active)	24.7%	16.9%	7.91% (active)	9.07% (active)	15.9%
CN1C2CCC1CN(c1cnc(C(=O)Nc3cc(F)cc4cccnc34)cn1)C2	36%	70.7%	55.9%	36.2%	5.77% (active)	18.8%	83.1%	76.9%
Clc1nc(Cl)c2ncn(CC3(Cn4cnc5c(Cl)nc(Cl)nc54)COC3)c2n1	-61.7% (active)	-93.2% (active)	-85.7% (active)	-88.7% (active)	-52.4% (active)	-100% (active)	-85.3% (active)	-73.4% (active)
COc1ccc(C(O)c2cc3c(N)c(C(=O)Nc4ccccc4)sc3nc2C)cc1 (stereo unspecified)	51.7%	31.6%	-15.1% (active)	19.3%	13.4%	6.95% (active)	9.2% (active)	3.05% (active)
O=C1c2ccccc2C(=O)c2c(NCCN=Cc3ccccc3O)cccc21	63.6%	73.4%	71.5%	35.4%	32.4%	15.4%	30.9%	48.7%
COc1ccc(Cc2nc3cc(OC)c(OC)cc3c(=O)[nH]2)cc1	96%	159%	87.3%	14.3%	91.6%	72.6%	53.7%	18.9%
O=C(Nc1ccc2cc3ccc(NC(=O)N4CCCCCC4)cc3nc2c1)N1CCCCCC1	-30% (active)	-66.6% (active)	-82.4% (active)	-56.3% (active)	-45.9% (active)	-53.1% (active)	-63.7% (active)	-65.9% (active)
NC(=O)c1ccc[n+](CC(=O)N2CCN(c3cc4c(cc3F)c(=O)c(C(=O)O)cn4C3CC3)CC2)c1	99.1%	87.3%	75.2%	6.58% (active)	62.4%	37.1%	115%	90.1%
CCN(CC)CCCCCCNc1cc(OC)cc2cccnc12	92.5%	83.9%	17.8%	-64.5% (active)	20%	-54.4% (active)	84.1%	76%

Source: PubChem BioAssay (NCI)
